Inconclusive results are not listed. Active and inactive are the calls of the source. Unless noted, calls follow the shape of the dose curve; as a rule, active = well fitted curve in the direction sought with a large enough effect; inconclusive = small, poorly fitted or top-dose-only effect, or another doubt; inactive = no such curve, though single readings can be large; an effect the other way counts as inactive or inconclusive.
Tests used:
[1] = Primary qHTS for inhibitors of nuclear receptor binding SET domain protein 2 (NSD2) in an RCH-ACV wild type WT cells (2C) (AID 1645877); details: RCH-ACV (leukaemia line) NSD2 WT (2C) viability, CellTiter-Glo, 72 h; series mostly up to 44.9 µM; also: nearly all actives have a fitted effect of over 70% in size; also: potency is read from the fitted curve at half-maximal effect
[2] = test system: HEK293; assay: Cytotoxic Profiling of Annotated Libraries Using Quantitative High-Throughput Screening (AID 1296008); details: Five cell lines viability, CellTiter-Glo ATP luminescence, 48-72 h; max response: stronger effect = lower value; also: nearly all actives have a fitted effect of over 60% in size; also: potency is read from the fitted curve at half-maximal effect; as to max response: % is scaled to controls: 0 for no effect and ±100 for the full control effect
How it was run: (§1)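 Cytotoxicity was measured as CellTiter-Glo ATP luminescence, read after 10 min at room temperature. Compound treatment of the cells lasted 48 or 72 hr at 37 degrees Celsius in a qHTS format.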

[3] = test system: C33A; assay: Primary qHTS to identify gynecologic anti-cancer compounds using libraries of approved drugs and bioactive compounds (AID 1345084); details: Gynecologic cancer cell panel viability, ATPlite luminescence, 48 h; series mostly up to 57.5 µM; also: nearly all actives have a fitted effect of over 55% in size; also: potency is read from the fitted curve at half-maximal effect; as to activity change, negative = cytotoxicity: % is scaled to controls: 0 for no effect and ±100 for the full control effect
How it was run: (§2)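 48 h compound exposure at 37 C, 5% CO2; five-point qHTS. ATPlite luminescence readout of cell ATP.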

[4] = test system: Hek293T; assay: as above; details: Gynecologic cancer cell panel viability, ATPlite luminescence, 48 h, control line for the selectivity index; series mostly up to 57.5 µM
How it was run: as §2

[5] = test system: PA-1; assay: as above; details: Gynecologic cancer cell panel viability, ATPlite luminescence, 48 h; series mostly up to 57.5 µM
How it was run: as §2

[6] = test system: Zika virus NS2B-NS3 protease (unlinked complex); assay: Primary screen GU Rhodamine qHTS for Zika virus inhibitors: Unlinked NS2B-NS3 protease assay (AID 1347159); details: Recombinant ZIKV NS2B-NS3 protease, Rhodamine110 substrate fluorescence; series mostly up to 107 µM; also: % is scaled to controls: 0 for no effect and ±100 for the full control effect; nearly all actives have a fitted effect of over 60% in size
How it was run: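 A qHTS format was used, with compound concentrations ranging up to 114 microM. Each compound was preincubated with 25 nM NS2B-NS3 protease, and the substrate was then added at 1.5 microM. Curves were fitted with a 4-parameter Hill model.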

[7] = test system: NIH3T3; assay: Cytotoxic Profiling of Annotated Libraries Using Quantitative High-Throughput Screening (AID 1296008); details: Five cell lines viability, CellTiter-Glo ATP luminescence, 48-72 h; max response: stronger effect = lower value; also: nearly all actives have a fitted effect of over 60% in size; also: potency is read from the fitted curve at half-maximal effect; as to max response: % is scaled to controls: 0 for no effect and ±100 for the full control effect
How it was run: as §1

[8] = test system: Es-2; assay: Primary qHTS to identify gynecologic anti-cancer compounds using libraries of approved drugs and bioactive compounds (AID 1345084); details: Gynecologic cancer cell panel viability, ATPlite luminescence, 48 h; series mostly up to 57.5 µM; also: nearly all actives have a fitted effect of over 55% in size; also: potency is read from the fitted curve at half-maximal effect; as to activity change, negative = cytotoxicity: % is scaled to controls: 0 for no effect and ±100 for the full control effect
How it was run: as §2

[9] = test system: HeLa; assay: as above; details: Gynecologic cancer cell panel viability, ATPlite luminescence, 48 h; series mostly up to 57.5 µM
How it was run: as §2

[10] = test system: SKOV3; assay: as above; details: Gynecologic cancer cell panel viability, ATPlite luminescence, 48 h; series mostly up to 57.5 µM
How it was run: as §2

[11] = test system: CAOV3; assay: as above; details: Gynecologic cancer cell panel viability, ATPlite luminescence, 48 h; series mostly up to 57.5 µM
How it was run: as §2

[12] = test system: Tov112D; assay: as above; details: Gynecologic cancer cell panel viability, ATPlite luminescence, 48 h; series mostly up to 57.5 µM
How it was run: as §2

[13] = test system: HACAT; assay: qHTS assay to identify novel small-molecules to repurpose for Merkel cell carcinoma treatment (AID 1296009); details: MCC and control cell lines, CellTiter-Glo viability, 72 h; at 44.8 µM (top of the series) unless noted; also: nearly all actives have a fitted effect of over 60% in size
How it was run: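 After compound transfer in DMSO, plates were kept 72 hr at 37 degree celsius. Luminescent ATP signal from CellTiter-Glo served as viability measure, normalized against DMSO and no-cell controls.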

[14] = qHTS drug screen for cell cycle checkpoint inhibitors in PARPi-resistant BRCA-mutant ovarian cancer cell lines. (AID 1963452; calls by dose curve); details: PEO1/OlaR viability, CellTiter-Glo luminescence, 96 h, stronger effect = lower value
How it was run: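 PEO1, PEO4 and PEO1/OlaR ovarian cancer cells, 600 per well, exposed 96 h at 37C to a dilution series. Viability read by CellTiter-Glo luminescence, normalized to DMSO and empty wells; activity summarized as Z-AUC.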

[15] = Cytotoxicity counterscreen for inhibitors of SARS-CoV-2 cell entry (AID 1645845; calls by dose curve; also: nearly all actives have a fitted effect of over 50% in size; also: potency is read from the fitted curve at half-maximal effect); details: cell viability (SARS-CoV-2 entry assay cells); series mostly up to 57.1 µM
How it was run: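 48 h compound treatment (after 1 h preincubation), HEK293-ACE2 cells, 37 C/5% CO2; ATP luminescence endpoint; normalized to cell wells and media blanks.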

[16] = Primary qHTS to identify inhibitors of SARS-CoV-2 cell entry (AID 1645846; calls by dose curve; also: nearly all actives have a fitted effect of over 45% in size); details: SARS-CoV-2 pseudovirus cell entry assay, luminescence; activity change, negative = inhibition: at 57.1 µM (top of the series) unless noted; series mostly up to 57.1 µM
How it was run: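 HEK293 cells stably expressing human ACE2, pre-treated 1 h with compound, then infected with MLV particles pseudotyped with Wuhan-Hu-1 spike (C-terminal 19-aa truncation). Luciferase luminescence after 48 h at 37 °C, normalised to spike PP and bald PP.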

[17] = molecular target: Cytochrome P450 2D6 (Homo sapiens) (UniProt P10635); assay: Cytochrome P450 family 2 subfamily D member 6 (CYP2D6) small molecule antagonists: luciferase biochemical (cell-free) qHTS assay (AID 1645840; active = well fitted curve in the direction sought with a large enough effect in the repeat runs; an effect the other way counts as inactive or inconclusive; also: nearly all actives have a fitted effect of over 55% in size; also: potency is read from the fitted curve at half-maximal effect); details: P450-Glo CYP2D6 enzyme, luciferin luminescence, 1 h; series mostly up to 57.4 µM
Sequence of Cytochrome P450 2D6 (Homo sapiens) (P10635 whole entry, looked up): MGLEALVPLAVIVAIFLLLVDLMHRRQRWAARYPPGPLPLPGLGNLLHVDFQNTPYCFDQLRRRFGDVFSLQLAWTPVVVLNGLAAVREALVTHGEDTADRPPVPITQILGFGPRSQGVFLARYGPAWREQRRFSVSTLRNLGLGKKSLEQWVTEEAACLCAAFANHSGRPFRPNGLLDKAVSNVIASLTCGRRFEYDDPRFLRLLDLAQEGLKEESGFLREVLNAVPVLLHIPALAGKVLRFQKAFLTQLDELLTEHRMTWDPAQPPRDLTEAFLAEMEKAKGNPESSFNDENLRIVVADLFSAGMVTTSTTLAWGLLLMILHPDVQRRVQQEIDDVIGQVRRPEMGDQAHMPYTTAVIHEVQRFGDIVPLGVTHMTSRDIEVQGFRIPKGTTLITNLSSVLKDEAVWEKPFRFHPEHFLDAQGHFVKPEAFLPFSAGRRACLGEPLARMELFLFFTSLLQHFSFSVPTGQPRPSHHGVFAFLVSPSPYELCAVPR
How it was run: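 P450-Glo luminescent screen: recombinant CYP2D6 enzyme–proluciferin substrate mix preincubated with compound 10 min at room temperature, then NADPH regeneration added for 1 h at room temperature. Detection reagent added for 20 min; luciferin light read as relative luminescence units.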

[18] = molecular target: Cytochrome P450 2C9 (Homo sapiens) (UniProt P11712); assay: Cytochrome P450 family 2 subfamily C member 9 (CYP2C9) small molecule antagonists: luciferase biochemical (cell-free) qHTS assay (AID 1645842; active = well fitted curve in the direction sought with a large enough effect in the repeat runs; an effect the other way counts as inactive or inconclusive; also: nearly all actives have a fitted effect of over 55% in size; also: potency is read from the fitted curve at half-maximal effect); details: P450-Glo CYP2C9 enzyme assay, luciferin luminescence; series mostly up to 57.4 µM
Sequence of Cytochrome P450 2C9 (Homo sapiens) (P11712 whole entry, looked up): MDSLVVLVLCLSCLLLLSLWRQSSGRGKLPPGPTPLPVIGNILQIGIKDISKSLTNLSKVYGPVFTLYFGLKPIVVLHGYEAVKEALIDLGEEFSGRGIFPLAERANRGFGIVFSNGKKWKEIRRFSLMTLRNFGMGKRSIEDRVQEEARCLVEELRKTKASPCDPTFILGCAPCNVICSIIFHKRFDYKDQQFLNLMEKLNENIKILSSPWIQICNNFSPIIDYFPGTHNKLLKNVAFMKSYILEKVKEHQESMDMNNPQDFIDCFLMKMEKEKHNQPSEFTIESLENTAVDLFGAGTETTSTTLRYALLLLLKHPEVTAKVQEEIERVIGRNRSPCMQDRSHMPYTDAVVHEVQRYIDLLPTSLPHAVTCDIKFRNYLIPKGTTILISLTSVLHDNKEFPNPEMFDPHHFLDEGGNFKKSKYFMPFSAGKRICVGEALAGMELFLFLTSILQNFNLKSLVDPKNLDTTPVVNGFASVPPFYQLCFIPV
How it was run: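 Luminescence, after 20 min with luciferin detection reagent, reflected CYP2C9 turnover during a 1 h NADPH-driven reaction at 37C. Enzyme-substrate mix contained 0.4% bovine serum albumin and was preincubated with compound 10 min at room temperature.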

[19] = measured here: PEO1 parental Z-AUC

Cc1sc2c(c1C)C(c1ccc(Cl)cc1)=NC(CC(=O)OC(C)(C)C)c1nnc(C)n1-2 (stereo unspecified)
inactive: Potency [3] | Potency [4]
active: Potency [1] 0.129 µM | Potency [2] 0.651 µM | Potency [5] 2 µM

C=C1[C@@H](O)[C@]2(O)OC[C@]34C2[C@]2(C)C(C[C@H]3OC(=O)[C@H](O)[C@@]14O)C(C)=CC(=O)[C@H]2O (stereo partly specified)
inactive: Potency [6] | max response [7] -5.4% | Potency [8] | Potency [9] | Potency [10]
active: Potency [1] 3.17 µM

COc1ccc(C23CCC(=O)C=C2N(C)CC3)cc1OC (stereo unspecified)
active: Potency [10] 25.1 µM
inactive: Potency [1] | max response [2] -6.12% | max response [7] -27.9% | Potency [3] | Potency [11] | Potency [8] | Potency [4] | Potency [5] | Potency [12]

C[C@@H]1Cc2c(Cl)cc(C(=O)N[C@@H](Cc3ccccc3)C(=O)O)c(O)c2C(=O)O1
active: Potency [1] 6.36 µM
inactive: Potency [6] | max response [7] -8.41% | outcome [13] | Potency [3] | Potency [11] | Potency [10]

C[C@]12CC[C@H](OC3OC(CO)C(O)C(O)C3OC3OC(CO)C(O)C(O)C3O)C[C@@H]1CC[C@@H]1C2CC[C@]2(C)[C@@H](C3=CC(=O)OC3)CC[C@]12O (stereo partly specified)
active: Potency [12] 7.08 µM
inactive: outcome [7] | Potency [11] | Potency [9] | Potency [5] | Potency [10]

Cc1sc2c(c1C)C(c1ccc(Cl)cc1)=N[C@@H](CC(=O)Nc1ccc(O)cc1)c1nnc(C)n1-2
inactive: Z-AUC [14] -0.583 | outcome [13] inactive [at 9.27 µM] | activity change, negative = cytotoxicity [3] -1.06% [at 11.6 µM] | activity change, negative = cytotoxicity [4] -11.9% [at 11.6 µM] | activity change, negative = cytotoxicity [12] -20.5% [at 11.6 µM]
-0.491: Z-AUC ([14]; measured here: PEO4 Z-AUC)
active: Potency [1] 0.069 µM | Potency [2] 0.39 µM | Potency [10] 0.562 µM
-0.325: Z-AUC [14, 19]

CC1=CC2/C=C(\C)CCC(O)C(O)/C=C/C(=O)C23C(=O)NC(CC(C)C)C3C1C (stereo unspecified)
active: Potency [1] 2 µM | Potency [2] 2.82 µM | Potency [7] 7.96 µM | Potency [8] 10 µM | Potency [4] 7.94 µM | Potency [5] 12.6 µM | Potency [12] 10 µM

NNC(=O)c1nn(Cc2ccc(Cl)cc2Cl)c2ccccc12
inactive: Potency [6] | max response [7] -5.07% | Potency [3] | Potency [8] | Potency [9] | Potency [4] | Potency [12]

C/C=C(/C)C(=O)O[C@H]1[C@@H]2[C@H](C)C(=O)O[C@@H]2C[C@@H](C)[C@@H]2C=CC(=O)[C@]21C
inactive: Potency [6] | max response [2] -117%
active: Potency [1] 10.1 µM

CC[C@H]1/C=C\C=C/C[C@@H](C)[C@H](O)[C@@](C)(O)C(=O)[C@@H](C)[C@H](O)[C@@H](C)C(=O)[C@@H](C)[C@H](O)[C@@H](C)/C=C\C(=O)O[C@@H]2[C@H](C)[C@H](CC1)O[C@]1(CC[C@H](C)[C@H](C[C@@H](C)O)O1)[C@H]2C
-2.84: Z-AUC [14, 19]
-2.81: Z-AUC ([14]; measured here: PEO4 Z-AUC)
inactive: Z-AUC [14] 0.274 | max response [2] -112% | Potency [5]
active: Potency [15] 20 µM | Potency [1] 0.332 µM

Cc1ncc(OC[C@@]2(c3cccc(F)c3)C[C@H]2C(=O)Nc2ccc(F)cn2)c(C)n1
inactive: Potency [15] | Potency [16] | Z-AUC [14] -0.208 | max response [2] 4.45% | outcome [7] | outcome [13]
0.108: Z-AUC ([14]; measured here: PEO4 Z-AUC)
-0.55: Z-AUC [14, 19]

Cc1cccc(NC(=O)c2ccc(C(F)(F)F)cc2C(=O)O)n1
inactive: Potency [6] | outcome [13]

C/C1=C/[C@@H](C)C/C=C/[C@H]2[C@@H]3O[C@]3(C)[C@@H](C)[C@H]3[C@H](Cc4c[nH]c5ccccc45)NC(=O)[C@]32C(=O)/C=C\C(=O)[C@@H]1O
inactive: Potency [6] | Potency [3] | Potency [11] | Potency [8] | Potency [9] | Potency [4] | Potency [5] | Potency [12]
active: Potency [1] 0.502 µM | Potency [7] 1.59 µM

C/C=C(\C)C(=O)O[C@@H]1[C@@H](C)[C@]2(O)C3C=C(C)C(=O)[C@@]3(O)CC(CO)=C[C@H]2C2C(C)(C)[C@@]21OC(=O)C(C)CC (stereo partly specified)
inactive: Potency [6] | outcome [7] | outcome [13] inactive [at 17.4 µM] | Potency [3] | Potency [11] | Potency [9] | Potency [4] | Potency [10] | Potency [12]

N#Cc1ccccc1-c1cc(-c2ccccn2)cn(-c2ccccc2)c1=O
inactive: Potency [17] | Potency [1] | max response [7] -0.815% | Potency [3] | Potency [11] | Potency [8] | Potency [9] | Potency [4] | Potency [5] | Potency [10] | Potency [12]
active: Potency [18] 13.5 µM

C[C@H]1CN(Cc2ccc(CC(=O)N3CCC(Nc4cccc(F)c4)CC3)cc2)CCN1
active: Potency [17] 12 µM | Potency [2] 18.4 µM | Potency [7] 20.6 µM
inactive: Potency [6] | Potency [18] | Potency [3] | Potency [11] | Potency [8] | Potency [9] | Potency [4] | Potency [5] | Potency [10] | Potency [12]

COc1ccc(CC2C(=O)NC(C)C(=O)N(C)C3Cc4ccc(cc4)Oc4cc(ccc4OC4OC(CO)C(O)C(O)C4O)CC(C(=O)NC(C)C(=O)NC(CCC(=O)O)C(=O)N2C)N(C)C3=O)cc1 (stereo unspecified)
active: Potency [1] 4.88 µM | Potency [5] 7.08 µM
inactive: outcome [13] inactive [at 9.27 µM] | activity change, negative = cytotoxicity [9] -13.7% [at 11.6 µM]
